# Measured values from PubChem BioAssay.
# Calls of active or inactive are those of the source.
# Experiments:
# Albumin (Bos taurus) = Albumin (Bos taurus) (UniProt P02769); assay: bovine serum albumin binders on microarray, profiling panel, artefact control for SMM control protein annotation, biochemical, small-molecule microarray, Alexa647 label, 635/667 nm fluorescence (AID 1118); conditions: BSA-A647 binding, fluorescence 635 nm, higher = more signal;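 further: score merges 667 nm emission intensity and signal-to-noise per printed compound spot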
# [1] = small-molecule microarray binders of probe aXIP, primary screen, biochemical, NeuroSMM set, 635/667 nm fluorescence (AID 1119); conditions: higher = more signal, called active from +8 up or from −8 down;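 further: probe is the protein aXip251-270 applied at 1 µg/mL to compound-printed slides; binding of probe to printed compounds measured as 667 nm fluorescence plus signal to noise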
# [2] = small-molecule binders of probe aNOTCH3, primary screen, biochemical, small-molecule microarray, 635/667 nm fluorescence (AID 1120); conditions: higher = more signal;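 further: probe is a biotin-tagged antibody raised against NOTCH3 rather than NOTCH3 protein; score merges spot fluorescence near 667 nm with spot signal to noise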
# [3] = small-molecule binders of probe aNOTCH2, primary screen, biochemical, small-molecule microarray, 635/667 nm fluorescence (AID 1121); conditions: higher = more signal;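 further: score merges feature fluorescence read at 667 nm with its signal to noise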
# [4] = target: Carbonic anhydrase 2 (Homo sapiens) (UniProt P00918); assay: CAII small-molecule binders, profiling panel, biochemical, small-molecule microarray, Alexa647-labelled CAII (AID 1122); conditions: CAII-A647 binding fluorescence, higher = more signal
# [5] = COS7 lysate on small-molecule microarray, probe aHis, 635 nm (AID 1123); conditions: COS7 cell lysate, fluorescence, higher = more signal;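 further: z-score combines 667nm fluorescence intensity with signal-to-noise per printed compound spot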
# [6] = compound binding in COS7 lysate, probe aLAP1, primary screen, cell lysate, small-molecule microarray (AID 1124); conditions: probe aLAP1, fluorescence, higher = more signal;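 further: lysate comes from COS7 cells expressing LAP1 and is applied at 0.3 µg/mL; score merges spot fluorescence near 667 nm with signal-to-noise over triplicate slides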
# Sam68 (KHDRBS1) = assay: Sam68 small-molecule binders, primary screen, biochemical, small-molecule microarray, 635 nm fluorescence (AID 1125); conditions: small-molecule microarray binding, higher = more signal;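 further: score merges 667 nm channel intensity with signal to noise over triplicate slides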
# [7] = system: Chordin-like protein 2 (CHRDL2); assay: CHRDL2 small-molecule binders, primary screen, biochemical, small-molecule microarray, 635 nm fluorescence (AID 1126); conditions: small-molecule microarray binding, fluorescence 635 nm; higher = more signal;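 further: printed compound slides probed with Chrdl2 protein at 4 µg/mL for 1 h at 4 C; score merges 667 nm emission intensity with signal to noise over three replicate slides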
# [8] = target: Concanavalin-A (Canavalia ensiformis) (UniProt P02866); assay: ConA small-molecule binders, primary screen, artefact control for SMM control protein annotation, biochemical, small-molecule microarray, Alexa647 label, 635 nm (AID 1127); conditions: ConA-A647 binding fluorescence, higher = more signal;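 further: z combines 667 nm emission intensity with signal-to-noise across three replicate slides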
# Sequence of Concanavalin-A (Canavalia ensiformis) (P02866 whole entry, looked up): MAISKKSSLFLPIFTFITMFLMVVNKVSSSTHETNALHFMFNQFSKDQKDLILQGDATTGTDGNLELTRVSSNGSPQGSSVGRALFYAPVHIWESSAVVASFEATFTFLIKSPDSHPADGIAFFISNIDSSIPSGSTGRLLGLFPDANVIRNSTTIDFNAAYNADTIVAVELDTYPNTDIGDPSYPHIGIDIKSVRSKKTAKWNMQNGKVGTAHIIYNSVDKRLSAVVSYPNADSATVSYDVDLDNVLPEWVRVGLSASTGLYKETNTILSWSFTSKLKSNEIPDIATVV
# Sequence of Albumin (Bos taurus) (P02769 whole entry, looked up): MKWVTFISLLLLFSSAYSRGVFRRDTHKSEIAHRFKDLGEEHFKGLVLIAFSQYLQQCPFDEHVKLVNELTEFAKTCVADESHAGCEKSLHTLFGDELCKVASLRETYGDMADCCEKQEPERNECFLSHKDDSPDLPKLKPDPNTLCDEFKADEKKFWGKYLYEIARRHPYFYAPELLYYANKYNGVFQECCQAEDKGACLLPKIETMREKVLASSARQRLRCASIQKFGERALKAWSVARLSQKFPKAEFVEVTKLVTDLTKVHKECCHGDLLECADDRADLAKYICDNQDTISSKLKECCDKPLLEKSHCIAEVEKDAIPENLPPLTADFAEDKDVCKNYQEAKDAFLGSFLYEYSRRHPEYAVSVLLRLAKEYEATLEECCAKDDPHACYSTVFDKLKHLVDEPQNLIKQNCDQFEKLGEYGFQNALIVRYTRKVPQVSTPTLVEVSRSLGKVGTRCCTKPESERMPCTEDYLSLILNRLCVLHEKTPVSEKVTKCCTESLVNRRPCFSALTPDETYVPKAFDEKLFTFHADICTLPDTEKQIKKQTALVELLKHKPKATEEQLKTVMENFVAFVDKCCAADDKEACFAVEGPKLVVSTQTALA
Structure (SMILES),composite z-score (Albumin (Bos taurus)),composite Z-score [1],composite z-score [2],composite z-score [3],composite z-score [4],composite z-score [5],composite z-score [6],composite z-score (Sam68 (KHDRBS1)),composite z-score [7],composite z-score [8]
O=C1C2C=CC(C(O)c3ccco3)N(Nc3ccccc3F)C2C(=O)N1c1ccccc1 (stereo not given),0.963,1.49 (inactive),0.101,-0.104,-0.0101,1.85,0.433,0.309,-0.238,0.403
CC(C)c1ccc(NN2C(C(O)c3ccc(F)cc3)C=CC3C(=O)N(c4ccccc4)C(=O)C32)cc1 (stereo not given),0.839,0.131 (inactive),0.378,0.0147,0.378,2.79,0.846,1.31,-0.0773,1.1
CC1=C2[C@@H](CCc3ccccc3)OB(O)C[C@@H]2[C@@H]2C(=O)N(Cc3ccccc3)C(=O)[C@@H]2C1,0.415,0.831 (inactive),-0.145,-0.0735,0.585,0.328,-0.294,0.227,0.226,0.948
CCCN1C(=O)[C@]2(Cc3ccccc31)N=C(c1ccc(OCCCO)cc1)O[C@@H]2c1ccccc1,-0.0671,0.0068 (inactive),0.247,-0.125,0.625,2.19,0.402,1.24,-0.184,0.884
C=CCC(OC(C)=O)[C@@H]1[C@@H](N(Cc2cc3ccccc3o2)C(=O)Cc2ccc(F)cc2)c2cc(OCCCO)ccc2N1C(=O)Cc1ccc2ccccc2c1 (stereo not given in full),0.533,0.242 (inactive),-0.0311,-0.104,-0.208,0.615,-0.0657,-0.39,-0.21,0.296
CCCC=C(CCC)[C@@H](NS(=O)(=O)CC12CCC(CC1=O)C2(C)C)c1ccc(C(=O)OC)cc1 (stereo not given in full),0.0225,0.234 (inactive),0.344,0.0727,-0.0343,2.12,0.154,0.96,-0.14,0.438
COC(=O)[C@@]1(Cc2ccc(F)cc2)[C@H]2c3cc(C(=O)N(C)C)n(Cc4ccc(OC(F)(F)F)cc4)c3C[C@H]2CN1C(=O)c1ccccc1,0.239,-0.249 (inactive),0.11,-0.078,0.0217,0.398,0.0642,-0.0367,-0.0356,0.296
COc1cc(C(O)C2C=CC3C(=O)N(C)C(=O)C3N2Nc2ccccc2)cc(OC)c1OC (stereo not given),0.785,-0.014 (inactive),0.962,0.106,0.818,3.2,0.708,1.11,-0.0836,1.01
[N-]=[N+]=Nc1ccccc1[C@@H]1OC(c2ccc(OCCCO)cc2)=N[C@]1(Cc1ccccc1)C(=O)O,0.893,0.008 (inactive),0.136,-0.0068,0.62,1.23,-0.25,1.3,0.155,0.665
CCCC#C[Si](O[C@H](CC)c1cn([C@H](C)c2ccccc2)nn1)(C(C)C)C(C)C,0.468,0.381 (inactive),-0.112,-0.0317,0.26,0.47,-0.0249,0.702,0.169,0.488
O=C(O)[C@@H]1[C@@H]2C(=O)N(c3ccccc3)C(=O)[C@@H]2C[C@@H]1Sc1ccccc1,-0.037,0.0618 (inactive),-0.0932,-0.0572,0.526,0.796,0.627,-0.983,-1.06,-0.607
COC(=O)C1(CC(C)C)C=C2C(=C(c3ccccc3)C(=O)C2C)CN1 (stereo not given),0.581,0.465 (inactive),1.31,0.54,0.502,2.15,0.407,-0.213,-0.521,-0.991
CCN(CC)c1ccc(N2CC=CC34O[C@@H]5/C=C\CCCOC(=O)C5[C@H]3C(=O)N(C(C)CO)[C@@H]4C2=O)cc1 (stereo not given in full),0.288,-0.463 (inactive),-0.0647,-0.0862,0.732,0.121,0.248,0.11,0.259,-0.529
C[C@@H]1NC(=O)[C@@H](Cc2ccccc2)NC(=O)[C@@]23C(=O)N[C@@H](Cc4ccccc4)C2[C@H](C)[C@@]2(C)O[C@H]2C3/C=C/C/C=C\CNC1=O (stereo not given in full),0.324,-0.888 (inactive),-0.277,-0.125,0.493,1.05,0.074,0.126,-0.153,-0.447
C=CC[C@@H](OC(=O)Nc1ccc(SC)cc1)c1ccc(O)c(F)c1,-0.102,0.452 (inactive),-0.0647,-0.114,0.643,0.527,0.341,0.152,0.268,-0.0538
CCCNC(=O)[C@@H]1c2ccccc2C(=O)N(Cc2ccc(OC(F)(F)F)cc2)[C@H]1c1ccc(CO)cc1,0.27,-0.123 (inactive),-0.0288,-0.0326,0.158,0.677,-0.374,0.416,0.102,0.0505
O=C1C2C=CC(C(O)c3cccc(O)c3)N(Nc3ccc([N+](=O)[O-])cc3)C2C(=O)N1c1ccccc1 (stereo not given),0.477,-0.335 (inactive),0.0116,-0.0703,0.788,0.762,0.153,0.821,-0.264,0.41
COCC(=C=CC[C@H](O)c1ccc(CO)o1)CCO,0.0697,0.701 (inactive),0.0066,-0.14,0.748,1.27,-0.0497,0.601,0.0549,0.494
CCCC[C@@H]1C[C@H]1[C@@H](NC(=O)c1cccs1)c1ccccc1C(F)(F)F,0.485,-0.147 (inactive),0.265,0.0117,0.431,2.62,0.588,1.27,-0.319,1.08
CC(=O)NCCCC[C@@H]1NC(=O)[C@@H]2C[C@H](C(=O)NCCCCCN)[C@H](c3ccc(O)cc3)N2C1=O,0.0285,-0.0662 (inactive),0.237,0.0654,0.527,1.26,1.06,1.11,0.964,0.956
COc1ccc(CCNC(=O)[C@@]2(Sc3ccc(C)cc3)CC(=O)N(Cc3ccccc3C(F)(F)F)[C@@H]2c2ccc(CO)cc2I)cc1,0.589,-0.0511 (inactive),-0.357,0.102,0.759,2.09,-0.0867,-0.3,-0.865,-0.71
C=C(C(=O)CC[C@H](OC(=O)c1ccccc1-c1ccccc1C(=O)O)c1cccc(OCCO)c1)C(C)C,0.688,-0.302 (inactive),-0.185,-0.162,0.696,0.715,0.2,-0.192,-0.0748,0.0561
C=CC[C@@H](OC(=O)Nc1ccc(OC)cc1)c1ccc(O)c(F)c1,0.66,0.683 (inactive),-0.266,-0.153,0.493,1.93,0.738,-0.56,-0.861,-0.9
CCOC(=O)C1=C[C@@H](c2ccccc2)N(S(=O)(=O)c2ccc(C)cc2)[C@H]1c1ccc(OC)cc1,0.72,-0.0164 (inactive),0.815,0.493,0.614,1.71,0.755,1.32,-0.224,1.1
Cc1ccc(S[C@]2(C(=O)O)CC(=O)N(C3CCCCC3)[C@@H]2c2ccc(CO)cc2I)cc1,0.905,0.258 (inactive),0.175,-0.013,0.331,2.84,1.01,1.29,-0.565,1.02
CC1CC/C=C\[C@H]2OC34C=CCN(Cc5ccccc5)C(=O)[C@H]3N(C(CO)C(C)C)C(=O)[C@@H]4C2C(=O)O1 (stereo not given in full),-1.39,-0.263 (inactive),0.0666,-0.0418,0.821,0.152,0.219,-0.271,-0.398,-0.355
